Compounds with a hit are over-represented: about 4.1% of the library has one in this group of screens.
DAX1 inh-1: inhibits human nuclear receptor DAX1. inhibition, % at 6.75 µM. 340,000 compounds, 0.99% hits. P51843. HEK293 Gal4-DAX1 luciferase reporter, luminescence;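 active = inhibition above the mean over all tested compounds plus 3 SD, cut at about 4.2% in these data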;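 note: 0% = DAX1-transfected cells with DMSO and 100% = empty-vector control cells with DMSO; inhibition shows as a rise in luminescence from relieved DAX1 repression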
Target sequence (P51843 207-470 limits assumed): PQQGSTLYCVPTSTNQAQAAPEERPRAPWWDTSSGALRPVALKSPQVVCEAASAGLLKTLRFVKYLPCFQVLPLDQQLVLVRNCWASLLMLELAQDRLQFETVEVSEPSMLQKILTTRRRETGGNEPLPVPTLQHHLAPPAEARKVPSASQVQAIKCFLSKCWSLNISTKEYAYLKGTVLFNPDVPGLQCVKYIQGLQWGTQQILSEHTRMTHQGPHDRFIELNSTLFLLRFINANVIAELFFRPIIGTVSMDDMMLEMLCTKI
hcDAF-12 act: activators of H. contortus DAF-12 nuclear receptor | HEK293 hcDAF-12 lit1-tk-luc reporter, luminescence; 0% DMSO, 100% Δ7-dafachronic acid | activation, % at 6.8 µM | 370,000 compounds, 1.4% hits;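 active = activation above the mean of all tested compounds plus 3 SD, cut at about 5.5% in these data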;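 note: 100% = response to 3 µM Δ7-dafachronic acid high control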
ssDAF-12 act: activates DAF-12 receptor from parasite S. stercoralis; HEK293 ssDAF-12/GRIP1 lit1-tk-luc reporter, luminescence; % of 3 µM dafachronic acid response; activation, % at 6.8 µM; 370,000 compounds, 1% hits;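 active = activation above the mean over all tested compounds plus 3 SD, cut at about 0.9% in these data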;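 note: 0% = DMSO-only wells and 100% = 3 µM delta7-dafachronic acid wells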
DAX1 inh-2: DAX1 (NR0B1) inhibition, primary screen; HEK293T StAR-luciferase reporter, SF-1/DAX-1 repression relief; inhibition, % at 6.8 µM; 370,000 compounds, 1.1% hits; AID 652010;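 active = inhibition above the mean over all tested compounds plus 3 SD, cut at about 3.6% in these data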;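 note: 0% = DAX-1 cells with DMSO and 100% = cells lacking DAX-1 with DMSO; higher inhibition means more luminescence from relief of DAX-1 repression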
hgDAF12 agonist: agonists of H. glycines DAF-12 nuclear receptor. HEK293 GAL4-hgDAF12 UAS-luciferase reporter, agonist luminescence; normalized to butyrate control. activation, % at 6.8 µM. 370,000 compounds, 1.8% hits;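 active = activation above a cutoff set at the mean of all screened compounds plus 3 SD, cut at about 10% in these data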;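 note: 0% = DMSO wells and 100% = sodium butyrate wells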
DAX1 inh confirm: NR0B1 (human) inhibition, confirmation. inhibition, % at 6.8 µM. 2,400 compounds, 87% hits. HEK293T StAR-promoter luciferase reporter, SF-1/DAX-1 repression. shares compounds with DAX1 inh-2;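 active = inhibition above the average of every tested compound plus 3 SD, cut at about 3.8% in these data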;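 note: 0% = DAX-1 cells with DMSO and 100% = no DAX-1 control cells with DMSO; active compounds raise luminescence by relieving repression of the StAR reporter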
Target sequence (P51843 whole entry, looked up): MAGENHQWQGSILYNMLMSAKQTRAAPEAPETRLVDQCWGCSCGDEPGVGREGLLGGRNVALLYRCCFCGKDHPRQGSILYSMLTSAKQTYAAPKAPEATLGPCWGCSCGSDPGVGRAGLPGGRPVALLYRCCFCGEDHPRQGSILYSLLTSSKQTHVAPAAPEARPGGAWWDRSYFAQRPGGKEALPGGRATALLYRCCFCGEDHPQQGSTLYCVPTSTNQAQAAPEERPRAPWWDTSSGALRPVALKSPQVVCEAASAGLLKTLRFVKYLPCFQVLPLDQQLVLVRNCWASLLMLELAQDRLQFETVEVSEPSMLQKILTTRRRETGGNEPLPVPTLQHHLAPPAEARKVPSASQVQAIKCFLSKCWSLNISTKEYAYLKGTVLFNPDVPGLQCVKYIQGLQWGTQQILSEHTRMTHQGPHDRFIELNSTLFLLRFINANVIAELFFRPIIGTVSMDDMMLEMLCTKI
SF1 mutant ctr: counter-screen for DAX1 inhibitors: nonselective inhibitors with SF-1 AF2 mutant; HEK293 StAR-luciferase, luminescence; inhibition, % at 6.8 µM; 2,400 compounds, 78% hits; shares compounds with DAX1 inh-2;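 active = inhibition above the mean of all tested compounds plus 3 SD, cut at about 3% in these data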;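 note: 0% = DAX-1 transfected cells with DMSO and 100% = cells without DAX-1 with DMSO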
LXRb hcDAF ctr: LXR-beta agonism as hcDAF-12 counter-screen; shares compounds with hcDAF-12 act; HEK293 Gal4-LXR tk-luc reporter, luminescence, 24 h; normalized: DMSO 0%, positive control 100%; activation, % at 6.8 µM; 3,400 tested, under 10 active;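 active = mean percent activation of the reporter above a cutoff set as the average over tested compounds plus their standard deviation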
hcDAF12 conf: hcDAF-12 agonism, confirmation assay; shares compounds with hcDAF-12 act; HEK293 hcDAF-12 lit1-tk-luc reporter, luminescence; % of Δ7-dafachronic acid response; activation, % at 6.8 µM; 3,400 compounds, 61% hits;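 active = mean activation across triplicate tests above the threshold derived from the earlier primary screen, cut at about 5.5% in these data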;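 note: 0% = DMSO only wells and 100% = 3 µM Δ7-dafachronic acid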
* marks the source's active call; other numbers are inactive results; / = no result shown.

SMILES | DAX1 inh-1 | hcDAF-12 act | ssDAF-12 act | DAX1 inh-2 | hgDAF12 agonist | DAX1 inh confirm | SF1 mutant ctr | LXRb hcDAF ctr | hcDAF12 conf
COc1ccc(NC(=O)c2nc3ccccc3s2)cc1 | -1 | 17* | 2.5* | 5.0* | 10 | 13* | 8.2* | 2 | 15*
Cc1cc(C(=O)CSc2nnc(N)s2)c(C)n1Cc1cccs1 | -4 | 6.7* | 0 | 6.2* | 8 | 16* | 2 | 1 | 4
CC(C)(C)NC(=O)C(c1cc2ccccc2o1)n1c(-c2ccc(-c3ccccc3)cc2)nc2ccccc21 (stereo unspecified) | / | 21* | 4.8* | 10* | 25* | 13* | 9.6* | 2 | 25*
CN(C)c1ccc(N/C=C/C(=O)c2ccccc2)cc1 | 1 | 0 | -1 | -1 | 2 | / | / | / | /
COC(=O)c1cccc(Cn2ccc3ccc(-c4ccc5ccn(C(=O)c6ccccc6OC)c5c4)cc32)c1 | / | -1 | -1 | 0 | -1 | / | / | / | /
COc1ccc(-c2cc(NC(=O)Cc3c(C)[nH]c4ccccc34)ccc2Nc2cccnc2)cc1OC | / | 2 | -1 | 0 | 6 | / | / | / | /
Cc1occc1C(=O)Nc1ccccc1NC(=O)c1ccoc1C | 0 | 2 | -1 | 0 | -2 | / | / | / | /
Cc1ccc(C(=O)/C=C/Nc2ccccc2C(N)=O)cc1 | -2 | 7.0* | 1.8* | 4.7* | 12* | 12* | 7.0* | 2 | 7.0*
S=C(c1cccs1)N1CCCC1 | -1 | -1 | -1 | 0 | 3 | / | / | / | /
CCC(=O)c1ccc(/C=C/c2nc3ccccc3n2C)o1 | 0 | 6.9* | 1.4* | 4.7* | 25* | 8.8* | 5.4* | 1 | 6.7*
Nc1cc2ccccc2oc1=O | 0 | 3 | 0 | 0 | 1 | / | / | / | /
O=C(CC1C[C@H](C(=O)N2CCOCC2)[C@@]2(CCC3CCCC3)c3[nH]c4ccccc4c3CCN2C1=O)NCCC1=CCCCC1 (stereo partly specified) | 0 | 1 | 0 | 3 | 0 | / | / | / | /
C=CCN1[C@H](C#N)[C@@H](c2ccc(Br)cc2)[C@H]1CO | / | 0 | -1 | 1 | -3 | / | / | / | /
CCCn1c(SCc2nc3ccccc3s2)n[nH]c1=O | 2 | 12* | 1.5* | 4.8* | 11* | 8.4* | 5.0* | 1 | 11*
C=CCN1C(=O)[C@@H](CC(=O)NCc2cccs2)[C@]2(C(=O)OC)CCCCC=C12 | / | 0 | -1 | -1 | 1 | / | / | / | /
CCOC(=O)[C@]12CCCCC/C=C\1N(Cc1ccc(OC)cc1)C(=O)[C@H]2CC(=O)NCC1CCCCC1 | / | -3 | -1 | 0 | 0 | / | / | / | /
O=C(Nc1ccc([N+](=O)[O-])cc1)C(=O)Nc1cccc(C(=O)O)c1 | -7 | 11* | 2.7* | 5.4* | 13* | 12* | 8.5* | 2 | 25*
O=C(Nc1ncccc1O)c1ccc2ccccc2c1 | 0 | 9.9* | 0 | 10* | 12* | 14* | 7.4* | 1 | 6.9*
COc1ccccc1CCn1cnc(-c2cccc(F)c2)c1CC(C)C | / | -2 | -1 | -2 | -3 | / | / | / | /
Cc1ccc2nc(-c3ccc(NC(=O)COC(=O)c4cncc(Br)c4)cc3)sc2c1 | 3 | 9.5* | 1.6* | 5.7* | 13* | 17* | 7.5* | 2 | 12*
O=C(Cn1nc(-c2ccccc2)ccc1=O)NCCc1ccc(F)cc1 | / | 0 | -1 | -1 | 0 | / | / | / | /
CC[C@@H](CCCc1ccc(F)cc1)CN(Cc1ccc(OC)cc1)S(=O)(=O)c1ccc(C)cc1 | / | 0 | -1 | 0 | 0 | / | / | / | /
Cn1ncc(Cl)c1C(=O)Nc1ccc2c(c1)CCC2 | 1 | 6.8* | 1.3* | 5.8* | 10 | 5.3* | 2 | 0 | 5.7*
CC(C)Oc1cccc(C(=O)Nc2ccc(Br)cc2F)c1 | 4.7* | 7.4* | 0 | 6.6* | 17* | 15* | 8.4* | 1 | 4
Cn1c(=NC(=O)COc2ccccc2)sc2ccccc21 | 4.7* | 7.9* | 0 | 4.7* | 13* | 7.5* | 5.1* | 0 | 3
SMILES | DAX1 inh-1 | hcDAF-12 act | ssDAF-12 act | DAX1 inh-2 | hgDAF12 agonist | DAX1 inh confirm | SF1 mutant ctr | LXRb hcDAF ctr | hcDAF12 conf
CCOc1ccc(S(=O)(=O)NC2=NCCCCC2)cc1 | -1 | -1 | -1 | 1 | 0 | / | / | / | /
CC1CCN(CCCNS(=O)(=O)c2cc3c(cc2Br)CCN3C(=O)C2CC2)CC1 | / | 1 | -1 | 1 | -1 | / | / | / | /
CCc1sc(C(=O)Nc2nc(-c3ccccn3)cs2)cc1C | -2 | / | / | / | / | / | / | / | /
CCOC(=O)c1sc(=NC(=O)c2ccccc2Br)n(C)c1C | 1 | 13* | 1 | 7.4* | 11* | 9.6* | 4.2* | 2 | 10*
Cc1ccc(-c2cc3nc(C)cc(C)n3n2)cc1 | 1 | 17* | 5.6* | 4.5* | 21* | 11* | 6.2* | 2 | 18*
CCC(=O)N(c1ccccc1)C1CCN(C(=O)C(Cc2ccccc2)NC(C)=O)CC1 (stereo unspecified) | / | 1 | 0 | 0 | 0 | / | / | / | /
Cc1ccc(C#N)c(SCC(=O)Nc2nccs2)n1 | 0 | 18* | 3.0* | 6.3* | 20* | 12* | 6.6* | 2 | 22*
CC(C)(C)c1nc(SCC(=O)c2ccccc2)c2ccccc2n1 | 3 | 1 | -1 | 0 | 9 | / | / | / | /
Cc1cccc(NC(=O)c2cnc3sccn3c2=O)c1 | 4 | 6.9* | 0.9* | 6.5* | 13* | 12* | 4.4* | 2 | 13*
Cc1cccc(Nc2nn3c(=O)c4ccccc4nc3s2)c1 | 2 | 2 | -1 | 0 | 5 | / | / | / | /
O=C/C(=C\Nc1ccc(Br)cc1)c1nc2ccccc2o1 | 0 | 4 | -1 | 0 | -2 | / | / | / | /
Cc1c(C(=O)Nc2cccc(S(=O)(=O)N3CCOCC3)c2)oc2ccc(Br)cc12 | 1 | -1 | -1 | 0 | 3 | / | / | / | /
CC1(O)C(c2ccccc2)=Nc2ccccc21 (stereo unspecified) | 4.5* | 9.9* | 0 | 5.3* | 11* | 13* | 7.6* | 1 | 6.5*

Screening results as filed in PubChem.
